Experimental data from PubChem BioAssay (NCI).
About 83,000 compounds went through this panel and 20% of them were active in at least one assay; those are over-represented in the sample as a whole.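 Negative percent growth values reflect cell death: -40 means 40% of the cells present at the start died, and -100 means all died.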 A number with no mark means an inactive call. Calls of active or inactive are those of the source. How the source made its calls: active means growth percent below 10; inactive means the rest.

Legend:
Test in all cases: NCI-60 one-dose screen, 48 h (100 = growth as untreated, 0 = no growth, -100 = all killed)
Settings in all cases: 10 µM unless noted
[1] = system: HCT-15 colon
[2] = system: HT29 colon
[3] = system: SNB-75 CNS
[4] = system: SNB-19 CNS
[5] = system: U251 CNS
[6] = system: PC-3 prostate
[7] = system: SK-MEL-5 melanoma
[8] = system: UACC-62 melanoma
[9] = system: LOX IMVI melanoma
[10] = system: SK-MEL-28 melanoma

Structure (SMILES)	growth [1]	growth [2]	growth [3]	growth [4]	growth [5]	growth [6]	growth [7]	growth [8]	growth [9]	growth [10]
CN1CCN(c2nc(-c3cccc4ccccc34)nc3sc4c(c23)CCCCCC4)CC1	91.8%	71.2%	49.1%	91.5%	66.4%	56.7%	85.3%	87.6%	95.1%	98.1%
O=C(c1ccccc1)C(CN1CCOCC1)c1ccccc1 (centres undefined)	1.74% (active)	-67% (active)	51.8%	78.3%	19.3%	48.7%	44.5%	22.4%	-34.7% (active)	68.6%
COc1cc2[nH]c(C(=O)c3cc(OC)c(OC)c(OC)c3)c(N)c2cc1C#CC1CC1	23.1%	5.53% (active)	-4.88% (active)	45.1%	45%	16.7%	18.4%	34.4%	36.1%	35.2%
C/C(=N\Nc1ccc2ccccc2n1)c1ccccn1	22.6%	-2.94% (active)	35.3%	23.8%	4.2% (active)	4.97% (active)	-57.5% (active)	-54.8% (active)	-19.8% (active)	30.2%
CCCC(=O)N1CCCCC1CC (centres undefined)	99.4%	106%	92%	112%	91.8%	92.5%	117%	111%	105%	112%
Nc1c(C(=O)Nc2cccc(Cl)c2)sc2ncc(Cl)cc12	80.7%	90.3%	59.6%	105%	10.6%	95.7%	94.3%	95.5%	44.8%	91.7%
COc1cc2[nH]c(C(=O)c3cc(OC)c(OC)c(OC)c3)c(N)c2cc1C#CCO	19.6%	1.02% (active)	8.88% (active)	26.3%	22.8%	10.6%	-0.319% (active)	31.2%	39.4%	14.3%
c1ccc(C2Cc3ccccc3C2=NC2CCCCC2)cc1 (centres undefined)	94.9%	106%	92.3%	104%	97.9%	84.4%	103%	99.6%	103%	114%
Cc1cc(Nc2ccc(F)cc2)nc(N2CCN(c3ccnc4cc(Cl)ccc34)CC2)n1	9.8% (active)	1.42% (active)	14.6%	43.9%	26.4%	11.1%	14.1%	21.5%	13.1%	16.7%
Oc1cc(/C=C/c2nc(N3CCOCC3)c3cc(Cl)c(Cl)cc3n2)cc(O)c1O	98.9%	120%	91.5%	102%	102%	101%	90%	98.8%	106%	109%
O=C1C=C(C(O)c2ccc(O)cc2)C(=O)c2ccccc21 (centres undefined)	94.9%	115%	102%	110%	95.1%	99.5%	96.5%	101%	83.7%	120%
Cc1cc(C=O)c(C)c2c1[nH]c1ccccc12	99.8%	93.2%	78.7%	94.6%	94.1%	92.5%	112%	57.3%	81.5%	110%
COC(=O)c1cc(=O)nc(N/N=C/c2ccc(C)cc2)s1	86.2%	104%	91.7%	109%	107%	91.2%	98.9%	115%	109%	104%
O=C(NC(Cc1cn(Cc2ccccc2)cn1)C(=O)O)OCC1c2ccccc2-c2ccccc21 (centres undefined)	104%	98.1%	92.3%	109%	101%	100%	103%	112%	97.8%	104%
CC(C)=CCC/C(C)=C/CC/C(C)=C/CSC[C@H](NC(=O)CCCCCN1CCN(C)CC1)C(=O)NC1CCCCCC1	0.0874% (active)	-48.3% (active)	73.8%	81%	33.2%	51.9%	79.9%	3.45% (active)	25.3%	-56% (active)
NS(=O)(=O)c1ccc(CCNC(=O)/C=C/c2ccc(Cl)cc2)cc1	98.5%	95.7%	85.2%	99%	97.8%	87.1%	105%	104%	99.1%	104%
COC(=O)[C@@H]1[C@H]2C[C@H]3c4[nH]c5cc(OC)ccc5c4CCN3C[C@@H]2C[C@H](OC(=O)/C=C/c2ccnc(OC)c2)[C@H]1OC	71.1%	75.6%	53.5%	86.7%	78%	76%	94.8%	86.7%	86.5%	99.2%
Cc1nnc2nc(N)[nH]n2c1=O	99.4%	104%	93.7%	117%	99%	98%	106%	115%	94.7%	109%
Cc1ccc(Nc2c(C(N)=O)cnc3ccc(S(=O)(=O)Nc4cc(C)on4)cc23)cc1	108%	98.3%	81%	94.7%	95.6%	86.5%	99%	91.8%	95.8%	101%
COc1ccc(C(=O)c2cc(OC)c(OC)c(OC)c2)cc1/C=C/C(=O)c1cc(OC)c(OC)c(OC)c1	64.7%	82.7%	65.4%	92.7%	86.4%	86.5%	86.6%	70.6%	79%	91.3%
NC(Cc1ccc(O)cc1)C(=O)N/N=C/c1ccccc1O (centres undefined)	96.8%	101%	92.7%	110%	96.9%	89.3%	103%	113%	92.6%	106%
O=C(CI)Nc1ccc(O)c2ccccc12	-10.1% (active)	0.99% (active)	54.2%	46.1%	-28.4% (active)	43.3%	-47.7% (active)	-58.7% (active)	-60.6% (active)	41.5%
O=C1c2ccccc2C(=Cc2ccccc2)c2ccccc21	7.88% (active)	0.453% (active)	-40.9% (active)	24.8%	6.21% (active)	31.8%	13.7%	23.9%	4.62% (active)	18.3%
C/C(=N\Nc1cc(C)c2cc(C)ccc2n1)c1ccccn1	-16.5% (active)	-99.3% (active)	5.85% (active)	20.6%	-100% (active)	15.2%	-98.9% (active)	-54.4% (active)	-86.4% (active)	-93.3% (active)
C/C(=N/NC(N)=S)C(=O)O	82.9%	56.5%	95.3%	98.4%	73.9%	72.8%	102%	99.9%	74.9%	103%
CC(CNc1nc(Nc2ccc(Cl)c(Cl)c2)nc(C(Cl)(Cl)Cl)n1)N(C)C (centres undefined)	-27.7% (active)	-76.3% (active)	-18.9% (active)	-1.09% (active)	-82.6% (active)	-40.3% (active)	-56.9% (active)	-4.78% (active)	-57.2% (active)	–
Cc1ccc(-c2nc3ccc(Cl)cc3c(=O)n2N2C(=O)CSC2c2ccccc2Cl)cc1 (centres undefined)	86.9%	83.7%	36.1%	75.2%	22.3%	70.6%	94%	77.3%	89.1%	98.6%
